# Results reported in PubChem BioAssay.
# Unmarked numbers belong to inactive results. Active and inactive are the calls of the source. Rule as the data show it, unless noted: active = inhibition above about 44%; inactive = the rest.
# Target: Nuclear receptor subfamily 5 group A member 2 (Homo sapiens) (UniProt O00482)
# Assay: LRH-1 (NR5A2) inverse agonists, retest, confirmation, cell-based, luminescence (AID 651613; in the data active = inhibition above about 42%;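 also: HEK293T cells co-transfected with LRH-1 and StAR promoter luciferase reporter; 0% = vehicle wells and 100% = parental cells lacking receptor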)
# Conditions: cell-based LRH-1 luciferase reporter, inverse agonism; at 3.6 µM; hits give high values
# Chain of Nuclear receptor subfamily 5 group A member 2 (Homo sapiens) (O00482 whole entry, looked up): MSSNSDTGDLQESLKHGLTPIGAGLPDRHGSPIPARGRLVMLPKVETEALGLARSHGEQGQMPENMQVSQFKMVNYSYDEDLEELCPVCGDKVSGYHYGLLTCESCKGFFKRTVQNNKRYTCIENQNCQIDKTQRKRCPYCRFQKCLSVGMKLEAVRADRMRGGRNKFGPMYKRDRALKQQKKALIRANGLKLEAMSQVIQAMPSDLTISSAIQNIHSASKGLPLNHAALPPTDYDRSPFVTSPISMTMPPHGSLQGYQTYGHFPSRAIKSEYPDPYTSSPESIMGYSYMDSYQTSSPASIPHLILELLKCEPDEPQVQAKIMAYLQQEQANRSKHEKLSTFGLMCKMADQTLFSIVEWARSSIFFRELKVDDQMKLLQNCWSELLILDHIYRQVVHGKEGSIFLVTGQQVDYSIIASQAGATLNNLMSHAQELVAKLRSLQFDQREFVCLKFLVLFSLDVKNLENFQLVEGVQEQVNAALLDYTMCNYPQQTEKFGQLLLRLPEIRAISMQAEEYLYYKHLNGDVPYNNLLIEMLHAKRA
row,Structure (SMILES),inhibition
1,Cc1ccc(NC(=O)CSc2sc3c(O)cc(=O)[nH]c3c2C#N)c(F)c1,57.1% (active)
2,COc1cc(-c2cc(C(=O)NCc3ccc(S(N)(=O)=O)cc3)c3ccccc3n2)cc(OC)c1OC,20.3%
3,O=C(Cn1cc(COc2ccc(C(=O)c3ccccc3)cc2)nn1)c1ccc(O)cc1,47.4% (active)
4,COc1cc(NC(=O)c2ccc([N+](=O)[O-])o2)ccc1NC(=O)c1cccs1,61.1% (active)
5,CC(C)Cn1c(N)c(C(=O)NCC2CCCO2)c2nc3ccccc3nc21 (stereo unspecified),42.8% (active)
6,CC(=O)Nc1ccc(NC(=O)CSc2nc3nc(-c4cccs4)cc(C(F)(F)F)c3c(=O)[nH]2)cc1,54.2% (active)
7,O=[N+]([O-])c1ccc(N2CCCC2)nc1N1CCCC1,59.7% (active)
8,CC(C)OC(=O)C(=O)NNc1ccccc1,12.2%
9,COc1cccc(-c2cnc3c(NC=O)cc(-c4ccc(S(C)(=O)=O)cc4)cn23)c1,61.5% (active)
10,CCCCOCCCNc1ncnc2c1[nH]c1ccccc12,50% (active)
11,Cc1ccc(S(=O)(=O)Oc2ccccc2/C=N/NC(N)=S)cc1,70.6% (active)
12,O=C(CCl)Nc1cccn2ncnc12,49.3% (active)
13,Cc1ccccc1C(=O)NC1CCN(CC(=O)Nc2ccc(Br)cc2)CC1,59.1% (active)
14,CCN(CC)c1ccc(NC(=O)CSc2nnc(N)s2)cc1C,57.1% (active)
15,CN(C)c1nnnn1-c1cccc(Oc2ncc(C(F)(F)F)cc2Cl)c1,38.6%
16,COc1ccc(-c2oc(=O)c3cc(OC)c(OC)cc3c2C#CCCO)cc1,28.7%
17,Fc1ccc(Br)cc1SCCc1ccncc1,45.7% (active)
18,O=C(CSc1ncnc2c1cnn2-c1ccccc1)Nc1ccc2c(c1)OCO2,55.6% (active)
19,CSc1nc(SCC(=O)NCc2ccco2)c2c3c(sc2n1)COC(C)(C)C3,54.7% (active)
20,CC(/C=C(\NC(=O)c1ccccc1)C(=O)N=Nc1c(O)[nH]c2ccc(C)cc12)=C\c1ccccc1,31.7%
21,Cc1cc(C)nc(SCC(=O)Nc2ccc(N3CCOCC3)c(Cl)c2)n1,67.5% (active)
22,Cc1cc(C)n(-c2nc(Nc3ccccc3C(F)(F)F)nc(-n3nc(C)cc3C)n2)n1,21.6%
23,O=C(NNc1c(F)c(F)cc(F)c1F)C1CCN(S(=O)(=O)c2ccccc2F)CC1,8.61%
24,N=c1sccn1CC(=O)Nc1ccc(S(N)(=O)=O)cc1,54.1% (active)
25,Cc1ccc(C(O)(C(=O)NN(C(=O)c2ccccc2)c2ccccc2)c2ccc(C)cc2)cc1,65.8% (active)
26,O=C(Nc1ccccc1Cl)c1ccc([N+](=O)[O-])o1,63.9% (active)

# Target: Steroidogenic factor 1 (Homo sapiens) (UniProt Q13285)
# Sequence (Q13285 whole entry, looked up): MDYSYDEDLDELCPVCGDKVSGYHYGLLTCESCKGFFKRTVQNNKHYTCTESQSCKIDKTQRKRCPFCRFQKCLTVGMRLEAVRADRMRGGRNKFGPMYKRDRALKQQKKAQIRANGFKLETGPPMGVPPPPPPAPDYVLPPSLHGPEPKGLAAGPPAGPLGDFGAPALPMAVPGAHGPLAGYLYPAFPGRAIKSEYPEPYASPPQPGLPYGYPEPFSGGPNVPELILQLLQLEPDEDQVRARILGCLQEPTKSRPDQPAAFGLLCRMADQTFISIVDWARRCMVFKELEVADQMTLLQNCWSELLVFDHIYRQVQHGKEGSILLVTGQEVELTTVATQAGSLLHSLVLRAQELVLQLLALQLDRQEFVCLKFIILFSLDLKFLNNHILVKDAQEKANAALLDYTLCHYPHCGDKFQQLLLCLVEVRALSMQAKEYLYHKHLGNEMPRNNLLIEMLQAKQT
# Assay: SF1 (NR5A1) inverse agonists, counter-screen for LRH-1 inverse agonist project, cell-based, luminescence, high throughput (AID 651614);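 also: cells cotransfected with StAR promoter reporter and SF1 expression vector; 0% = vehicle on cells with receptor and 100% = vehicle on cells lacking receptor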
# Conditions: cell-based SF1 luciferase reporter, at 3.6 µM, hits give high values
row,Structure (SMILES),inhibition
1,O=C(Cn1ncc2c([nH]c3ccccc32)c1=O)Nc1ccc(CN2CCCCC2)cc1,62.4% (active)
2,Cc1nc2ccccc2n1/N=C/c1ccc([N+](=O)[O-])s1,71.4% (active)
3,CCCCCCCCN1C(=O)[C@H](CC(=O)NCC23CC4CC(CC(C4)C2)C3)C[C@@]2(C(=O)OCC)CCCC=C12,17.4%
4,O=C(c1ccc(=O)n(Cc2ccccc2)n1)N1CCN(C/C=C/c2ccccc2)CC1,28%
5,O=C(NCC1CCCO1)c1ccc(NC(=O)c2cccc([N+](=O)[O-])c2)cc1 (stereo unspecified),54% (active)
6,COc1cc2cc(C(=O)NC(C)c3cccc4ccccc34)c(N)nc2cc1OC (stereo unspecified),59.1% (active)
7,CCN(CC)C1Oc2cc3c(cc2C(c2cccc(OC)c2O)C1C)OCO3 (stereo unspecified),72% (active)
8,C=CC(=O)Nc1cccc(Oc2ncnc3[nH]cc(-c4cnc5ccccc5c4)c23)c1,65.6% (active)
9,CC(Oc1ccc(S(=O)(=O)N2CCCC2)cc1[N+](=O)[O-])C(=O)NC(C)c1ccccc1 (stereo unspecified),50.8% (active)
10,COc1cc2c(OC(C)=O)c3c(c(-c4ccc5c(c4)OCO5)c2cc1OC)C(=O)OC3,36.2%
11,Cc1cc(OCC(=O)NC2CC2)c2c(C)c(C)c(=O)oc2c1,53.2% (active)
12,COc1ccc(CCNC(=O)CSC2=Nc3ccccc3C3=NC(C(C)C)C(=O)N23)cc1OC (stereo unspecified),53.1% (active)
13,Cn1c(SCC(=O)Nc2ccc3nc(SCC(=O)NC4CC4)sc3c2)nnc1-c1ccccc1,61.5% (active)
14,CC(O)(c1ccc(F)c(F)c1)c1nc(-c2ccc(S(C)(=O)=O)cc2)cs1 (stereo unspecified),49.5% (active)
15,Cc1ccc(NC(=O)CSc2sc3c(O)cc(=O)[nH]c3c2C#N)c(F)c1,41.9%
16,COc1cc(-c2cc(C(=O)NCc3ccc(S(N)(=O)=O)cc3)c3ccccc3n2)cc(OC)c1OC,23.5%
17,O=C(Cn1cc(COc2ccc(C(=O)c3ccccc3)cc2)nn1)c1ccc(O)cc1,57% (active)
18,COc1cc(NC(=O)c2ccc([N+](=O)[O-])o2)ccc1NC(=O)c1cccs1,61.9% (active)
19,CC(C)Cn1c(N)c(C(=O)NCC2CCCO2)c2nc3ccccc3nc21 (stereo unspecified),37.3%
20,CC(=O)Nc1ccc(NC(=O)CSc2nc3nc(-c4cccs4)cc(C(F)(F)F)c3c(=O)[nH]2)cc1,49.2% (active)

row,Structure (SMILES),inhibition
1,O=[N+]([O-])c1ccc(N2CCCC2)nc1N1CCCC1,56.1% (active)
2,CC(C)OC(=O)C(=O)NNc1ccccc1,4.1%
3,COc1cccc(-c2cnc3c(NC=O)cc(-c4ccc(S(C)(=O)=O)cc4)cn23)c1,52.4% (active)
4,CCCCOCCCNc1ncnc2c1[nH]c1ccccc12,53.6% (active)
5,Cc1ccc(S(=O)(=O)Oc2ccccc2/C=N/NC(N)=S)cc1,66.8% (active)
6,O=C(CCl)Nc1cccn2ncnc12,54.6% (active)
7,Cc1ccccc1C(=O)NC1CCN(CC(=O)Nc2ccc(Br)cc2)CC1,53.4% (active)
8,CCN(CC)c1ccc(NC(=O)CSc2nnc(N)s2)cc1C,51.4% (active)
9,CN(C)c1nnnn1-c1cccc(Oc2ncc(C(F)(F)F)cc2Cl)c1,38.3%
10,COc1ccc(-c2oc(=O)c3cc(OC)c(OC)cc3c2C#CCCO)cc1,29.1%
11,Fc1ccc(Br)cc1SCCc1ccncc1,34.9%
12,O=C(CSc1ncnc2c1cnn2-c1ccccc1)Nc1ccc2c(c1)OCO2,48.5% (active)
13,CSc1nc(SCC(=O)NCc2ccco2)c2c3c(sc2n1)COC(C)(C)C3,57.6% (active)
14,CC(/C=C(\NC(=O)c1ccccc1)C(=O)N=Nc1c(O)[nH]c2ccc(C)cc12)=C\c1ccccc1,30.2%
15,Cc1cc(C)nc(SCC(=O)Nc2ccc(N3CCOCC3)c(Cl)c2)n1,59.8% (active)
16,Cc1cc(C)n(-c2nc(Nc3ccccc3C(F)(F)F)nc(-n3nc(C)cc3C)n2)n1,24.5%
17,O=C(NNc1c(F)c(F)cc(F)c1F)C1CCN(S(=O)(=O)c2ccccc2F)CC1,22.4%
18,N=c1sccn1CC(=O)Nc1ccc(S(N)(=O)=O)cc1,50.5% (active)
19,Cc1ccc(C(O)(C(=O)NN(C(=O)c2ccccc2)c2ccccc2)c2ccc(C)cc2)cc1,62.9% (active)
20,O=C(Nc1ccccc1Cl)c1ccc([N+](=O)[O-])o1,75.9% (active)
